What all share (experiment): NCI-60 one-dose screen, 48 h (100 = growth as untreated, 0 = no growth, -100 = all killed)
Common to all, as to conditions: 10 µM unless noted

Experiment [1] deals with SR leukemia.
Experiment [2] concerns RPMI-8226 leukemia.
Experiment [3] concerns OVCAR-8 ovarian.
The subject of experiment [4] is OVCAR-5 ovarian.
Experiment [5] deals with OVCAR-4 ovarian.
The subject of experiment [6] is SK-OV-3 ovarian.
The test system of experiment [7] is IGROV1 ovarian.
The subject of experiment [8] is OVCAR-3 ovarian.
Experiment [9] deals with HS 578T breast.
Experiment [10] concerns NCI/ADR-RES ovarian.

This is part of a sample that, as a whole, favours compounds with a hit. Of some 83,000 tested, about 20% had one in any assay.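 Percent growth is the endpoint: 0 to 100 indicates growth inhibition (40 means 60% inhibition), 0 means no net growth, and negative values indicate cell death.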 A number with no mark means an inactive call. Active and inactive are the calls of the source. How the source made its calls: active means growth percent below 10; inactive means the rest.

In the case of `COc1cccc2c(N=NC(=O)c3ccc(S(N)(=O)=O)cc3)c(O)[nH]c12`, the growth in experiment [1] was 81.2%; in [2], 103%; in [3], 102%; in experiment [4] it was 106%; in experiment [5] it was 96.8%; in [6] it was 107%. For the same compound, the growth was 101% in experiment [7], 114% in experiment [8], 101% in [9] and 105% in [10].
In the case of `CC[C@@H](c1ccc2cc(OC)ccc2c1)C(C)(C)C(=O)F`, the growth in experiment [1] is 112%; in experiment [2] it was 146%; in experiment [3], 94.8%; in [4], 86.2%; in [5], 109%; in experiment [6], 107%. In addition, the growth in experiment [7] was 28.3%; in [8] it was 85.7%; in experiment [9], 91.8%; in experiment [10] it was 77.5%.
On to `CCOC(=O)c1c(-c2ccccc2)n2c(=O)cc(C)c3c(O)c(O)cc1c32`, for which the growth in experiment [1] was 22.4%; in [2], 36.5%; in [3], 29.1%; in experiment [4], 70.1%; in experiment [5], 15.4%; in [6], 76.3%. In addition, the growth in experiment [7] was 61.2%; in [8] it was 0.992% (active); in experiment [9], 87.7%; in [10], 15.3%.
As to `CCN1CCN(CC(=O)Nc2nc3ccc(NCc4ccc(Br)cc4)cc3s2)CC1`, the growth was 0.987% (active) in [1]; 41.8% in experiment [2]; 81.8% in [3]; 76% in experiment [4]; 72.9% in [5]; 90% in experiment [6]. The growth is 86.8% in experiment [7], 57.2% in experiment [8], 81.3% in experiment [9] and 79.3% in experiment [10].
`Cc1cccc(-n2c(C)nc3ccc(N4CCCNC4=O)cc3c2=O)c1`: the growth in [1] was 98%; in experiment [2], 104%; in experiment [3], 99.5%; in experiment [4] it was 112%; in experiment [5] it was 99.3%; in experiment [6], 114%. Besides, the growth was 111% in [7], 107% in experiment [8], 111% in experiment [9] and 103% in [10].
Consider `O=C(Nc1cccc(NC(=O)C2CCCCC2)c1)c1ccccn1`, for which the growth in experiment [1] was 88.9%; in experiment [2], 105%; in [3] it was 104%; in experiment [4] it was 105%; in [5], 101%; in experiment [6] it was 102%. Also, the growth was 98.7% in experiment [7], 104% in experiment [8], 111% in experiment [9] and 93.8% in [10].
Take `O=C(CSc1nc2ccc([N+](=O)[O-])cc2[nH]1)Nc1cccc([N+](=O)[O-])c1`: the growth in experiment [1] was 41.1%; in experiment [2] it was 11.9%; in experiment [3], 60%; in [4] it was 82.6%; in [5], 28.7%; in experiment [6] it was 55.8%. Besides, the growth was 59.1% in experiment [7], 38.9% in [8], 66.9% in experiment [9] and 66.9% in experiment [10].
`O=C(CCCCCCN1CC(=O)N2[C@@H](C3CCCCC3)c3[nH]c4ccccc4c3C[C@H]2C1=O)NO`: the growth is 11.5% in [1]; 39.5% in experiment [2]; 54.1% in [3]; 66.6% in [4]; 84.6% in experiment [5]; 71.5% in experiment [6]. Further, the growth in experiment [7] was 29%; in [8], 71.1%; in experiment [9], 70.2%; in [10], 105%.
On to `C=CCn1c(SCC(=O)Nc2ccc(C(=O)/C=C/c3cc(OC)c(OC)c(OC)c3)cc2)nnc1-c1cc(-c2ccc(OC)cc2)nc2ccccc12`, for which the growth was 50.9% in experiment [1]; 55.5% in experiment [2]; 72.8% in experiment [3]; 105% in experiment [4]; 90% in experiment [5]; 98% in experiment [6]. For the same compound, the growth in experiment [7] was 98.5%; in [8], 93.4%; in experiment [9] it was 90.4%; in experiment [10], 96.4%.
As for `C=C1C(=O)O[C@H]2[C@H]1CC/C(COC(=O)c1cc3cc(F)ccc3[nH]1)=C\CC[C@@]1(C)O[C@@H]21`, the growth is -5.71% (active) in experiment [1]; -33.3% (active) in experiment [2]; -42% (active) in [3]; -74.2% (active) in [4]; -68.2% (active) in [5]; 26.7% in [6]. The growth was -72.1% (active) in experiment [7], -85.5% (active) in experiment [8], -14.2% (active) in experiment [9] and -20.2% (active) in experiment [10].
In the case of `Cc1ccc(-c2cc(C(=O)N3N=C(c4ccc(N)cc4)CC3c3ccc(Cl)cc3)c3ccccc3n2)cc1` (stereo not given), the growth was 11.2% in experiment [1]; 19.9% in experiment [2]; 25.7% in experiment [3]; 75.2% in experiment [4]; 69% in experiment [5]; 34.2% in experiment [6]. In addition, the growth in experiment [7] was 47.4%; in experiment [8], 14.6%; in [9] it was 6.64% (active); in [10], 21.7%.
With `COc1cc(/C=N/Nc2ccccc2F)cc(OC)c1OC`, the growth in experiment [1] was 90.9%; in experiment [2], 83.8%; in experiment [3] it was 92%; in experiment [4] it was 94.6%; in experiment [5] it was 92.3%; in experiment [6] it was 111%. The growth in experiment [8] was 108%; in experiment [9] it was 94.9%; in experiment [10], 99.6%.
Turning to `CCNCc1ccc(O)c2ncccc12`, the growth in experiment [1] was 19%; in experiment [2] it was 24.2%; in experiment [3], 23%; in experiment [4], 64.7%; in experiment [5], 17.8%; in experiment [6] it was 27.9%. For the same compound, the results for the growth in experiment [8], in experiment [9] and in experiment [10] were 37.7%, 39.9% and 27.3%, respectively.
Consider `COC(=O)c1c2c(c(C)[n+]([O-])c1C)C(=O)C=CC2=O`, for which the growth in experiment [1] is 20.2%; in experiment [2], -24.8% (active); in experiment [3] it was -6.72% (active); in [4], -61.1% (active); in experiment [5] it was -16.6% (active); in experiment [6] it was 90.3%. The growth was -8.77% (active) in experiment [8], 0.0938% (active) in experiment [9] and -19.8% (active) in experiment [10].
For the compound `CCn1cc(C2=C(c3cn(C)c4ncccc34)C(=O)NC2=O)c2cccnc21`, the growth was 59.4% in [1]; 85.2% in [2]; 82.5% in [3]; 102% in experiment [4]; 69.3% in [5]; 41.6% in experiment [6]. Besides, the growth in [8] was 64.7%; in experiment [9], 32%; in [10], 78.2%.
Turning to `CCN1C(=O)N(CC)C2C1NN=c1s/c(=C\c3cc4ccccc4[nH]3)c(=O)n12` (stereo not given), the growth in experiment [1] is 22.8%; in experiment [2] it was -32.1% (active); in [3], -14.2% (active); in experiment [4], 33.9%; in [5], 32.9%; in experiment [6], 31.7%. Also, the values for the growth in [8], in experiment [9] and in experiment [10] were 11.7%, 13.8% and 3.61% (active), respectively.
As to `CCCCc1oc2ccccc2c1C(=O)c1ccc(O)cc1`, the growth in experiment [1] was 31%; in [2], 42.5%; in experiment [3], 82.2%; in experiment [4] it was 84.3%; in [5], 68.2%; in experiment [6], 94.4%. For the same compound, the growth in [8] is 94.3%; in [9], 83.2%; in [10], 76.1%.
For `CCCCCCCCNc1cc2c3c(c1)CCCN3CCC2`, the growth in experiment [1] was 26%; in experiment [2] it was 12.3%; in experiment [3] it was 15.8%; in experiment [4] it was 17.6%; in [5], 35.2%; in [6], 10.7%. In addition, the growth is 4.22% (active) in experiment [8], 23.3% in [9] and 70.7% in experiment [10].
`COc1ccc2c(c1)c(-c1nc(-c3cn(C)c4ncccc34)cs1)cn2CCO`: the growth in experiment [1] was 58.2%; in [2], 50.5%; in experiment [3], 73%; in experiment [4] it was 76%; in [5], 45.5%; in experiment [6], 89.8%. Also, the growth in experiment [8] is 99.1%; in experiment [9], 80.9%; in experiment [10], 90%.
`CCOC(=O)c1c(C)nc2c(c1N)CC(=O)N2Cc1cc(OC)c(OC)c(OC)c1`: the growth in experiment [1] was 20.7%; in [2], 40.9%; in experiment [3] it was 61.9%; in experiment [4], 93%; in experiment [5], 51.3%; in [6], 57.2%. For the same compound, the growth in experiment [7] is 53.1%; in experiment [8], 23.5%; in experiment [9], 65.1%; in experiment [10], 17.6%.
Take `Nc1ccc([N+](=O)[O-])cc1N=C/C=C/c1ccccc1`: the growth is 35.5% in [1]; 25.6% in experiment [2]; 79.9% in experiment [3]; 90.9% in [4]; 79.4% in experiment [5]; 87.6% in [6]. For the same compound, the growth in [8] is 84.1%; in [9] it was 67.4%; in experiment [10], 50.9%.
As for `NC(=O)c1ccc(NC(=O)c2oc3ccccc3c2-c2cnn(-c3ccccc3)c2)cc1`, the growth was 15.9% [50 µM] in [1]; 17.6% [50 µM] in experiment [2]; 13.4% [50 µM] in experiment [3]; -6.33% [50 µM] (active) in experiment [4]; -30.5% [50 µM] (active) in experiment [5]; 62.4% [50 µM] in experiment [6]. The results for the growth in experiment [8] and in experiment [9] were 1.08% [50 µM] (active) and 5.15% [50 µM] (active), respectively.
As to `CCOC(=O)Cn1c(=O)c2c3ccccc3n(C)c2n2nnc(-c3ccccc3)c12`, the growth in experiment [1] is -50.7% (active); in experiment [2], 65%; in [3] it was 113%; in experiment [4], 74.3%; in experiment [5], 102%; in [6], 117%. Also, the figures for the growth in experiment [8], in experiment [9] and in experiment [10] were 100%, 82.1% and 85.7%, respectively.
Turning to `COc1cc(Nc2ncccc2NC(=O)c2cn(Cc3cccc(Oc4ccccc4)c3)nn2)cc(OC)c1`, the growth in [1] was 40.8%; in experiment [2], 71.6%; in experiment [3], 87.8%; in experiment [4] it was 107%; in experiment [5], 92.7%; in [6], 96.2%. For the same compound, the growth in [7] was 99.3%; in experiment [8], 85.3%; in experiment [9], 79.3%; in experiment [10], 76%.
Consider `COC(=O)c1c2c(n3ccc(C)cc13)C(=O)c1ccccc1C2=O`, for which the growth is 45.9% in [1]; 61.1% in [2]; 60.2% in [3]; 116% in experiment [4]; 81.7% in experiment [5]; 103% in [6]. For the same compound, the growth was 64.5% in experiment [7], 67.6% in [8], 77.7% in experiment [9] and 72.8% in experiment [10].
Take `CN1CCN(CCCOC(=O)c2c3c(n4ccccc24)C(=O)c2ncccc2C3=O)CC1`: the growth in experiment [1] was -11.2% (active); in experiment [2], -0.22% (active); in [3], 4.94% (active); in [4], -4.35% (active); in experiment [5], -11.6% (active); in experiment [6], -46.4% (active). For the same compound, the values for the growth in experiment [8], in experiment [9] and in [10] were 0.457% (active), -1.51% (active) and 2.37% (active), respectively.
On to `c1ccc(CNc2ccc3nc(CCC4CCCCC4)[nH]c3c2)cc1`, for which the growth in experiment [1] was 80.8%; in [2], 47.9%; in experiment [3], 72.3%; in experiment [4], 63.4%; in [5], 47.5%; in [6], 86.8%. For the same compound, the growth is 63.9% in [8], 80.9% in experiment [9] and 61.8% in [10].
For the compound `CCOC(=O)c1c(NC(=O)CSc2n[nH]c3nc4ccccc4n23)sc(CC)c1C`, the growth in [1] is -28.6% (active); in [2] it was 107%; in experiment [3], 99.2%; in experiment [4] it was 82%; in experiment [5], 98.1%; in experiment [6], 97.4%. The growth in [8] was 106%; in experiment [9], 102%; in [10], 95.2%.

Values taken from PubChem BioAssay (NCI).
